Entries with a potency or affinity are not part of this list. Calls of active or inactive are those of the source. Unless noted, how the calls were made is not given here.
Each compound was assayed against Calcium-dependent protein kinase 1 (Plasmodium falciparum (isolate 3D7)) (UniProt P62344) (assay: PfCDPK1 kinase inhibitors, biochemical, TCAMS library (AID 1159585; cut-off not given, nearly all actives have IC50 up to about 0.98 µM;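 further: inhibitors leave more ATP so luminescence rises with inhibition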)). Conditions: recombinant PfCDPK1, Kinase-Glo ATP depletion luminescence.
Calcium-dependent protein kinase 1 (Plasmodium falciparum (isolate 3D7)), sequence (P62344 whole entry, looked up): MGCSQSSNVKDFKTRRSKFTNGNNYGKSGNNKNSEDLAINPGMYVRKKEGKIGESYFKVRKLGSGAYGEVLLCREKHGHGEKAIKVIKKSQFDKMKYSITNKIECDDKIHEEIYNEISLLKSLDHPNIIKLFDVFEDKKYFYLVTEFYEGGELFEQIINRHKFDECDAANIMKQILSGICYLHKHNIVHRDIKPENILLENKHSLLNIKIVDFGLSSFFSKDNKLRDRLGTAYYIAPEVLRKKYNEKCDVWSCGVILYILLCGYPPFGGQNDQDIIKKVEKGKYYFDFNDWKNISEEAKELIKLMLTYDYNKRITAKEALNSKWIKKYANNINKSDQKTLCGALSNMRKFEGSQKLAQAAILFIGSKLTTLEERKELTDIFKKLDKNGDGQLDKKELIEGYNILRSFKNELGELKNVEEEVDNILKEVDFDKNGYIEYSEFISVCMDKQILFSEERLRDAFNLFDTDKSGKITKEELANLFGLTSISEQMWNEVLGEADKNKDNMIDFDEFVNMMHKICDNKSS

outcome, inactive:
Fc1cccc(COc2ccc(-n3ccc4c(NCCCn5ccnc5)ncnc43)cc2Cl)n1
N#Cc1cccc(C(=O)NC2CCN(CCCCCNC(=O)/C=C/c3ccc(Cl)c(Cl)c3)CC2)c1
Cc1[nH]c(C)c(-c2ccc(C(=O)c3ccc(Cl)cc3)cc2)c(=O)c1Cl
Fc1ccc(-c2nc(NCc3cccc(C(F)(F)F)c3)nn2-c2cccc(C(F)(F)F)c2)cc1C(F)(F)F

What follows are compounds tested against Plasmodium falciparum protein kinase 6 (PK6, PF3D7_1337100) (UniProt Q8IDW1) (assay: PfPK6 kinase inhibitors, biochemical, TCAMS library (AID 1159586)). Conditions: recombinant PfPK6, Kinase-Glo ATP depletion luminescence.
Plasmodium falciparum protein kinase 6 (PK6, PF3D7_1337100), sequence (Q8IDW1 1-305): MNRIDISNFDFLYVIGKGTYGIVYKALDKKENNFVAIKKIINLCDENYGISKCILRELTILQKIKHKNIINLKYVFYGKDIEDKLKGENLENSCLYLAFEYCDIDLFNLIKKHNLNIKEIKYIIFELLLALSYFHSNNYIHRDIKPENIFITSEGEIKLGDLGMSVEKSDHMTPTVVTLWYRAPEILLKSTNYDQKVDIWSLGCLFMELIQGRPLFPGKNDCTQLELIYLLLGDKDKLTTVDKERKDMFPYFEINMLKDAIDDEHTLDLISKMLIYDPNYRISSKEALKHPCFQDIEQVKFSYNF

outcome, inactive:
Cn1c2c(c3ccccc31)CN(CCC1(c3ccc(Cl)c(Cl)c3)CN(C(=O)Cc3ccccc3)CCO1)CC2 (stereo not drawn)
O=C(NCc1ccc(F)cc1)Nc1ccc(-c2cccc(-c3nc4ccc(F)cc4[nH]3)c2)cc1
COc1ccc(/C=C/C(=O)N2CCc3cc4nccc(N5CCN6CCC[C@H]6C5)c4cc32)cc1
CS(=O)(=O)Nc1cccc(-c2cnc3[nH]cc(-c4cc(N)cc(C(=O)O)c4)c3c2)c1
CCN(CC)CCN(Cc1ccc(-c2ccc(C(F)(F)F)cc2)cc1)C(=O)Cn1c(CCc2ccc(F)c(F)c2F)nc(=O)c2cccnc21
Cc1cc(N2CCOCC2)nc2ccc(NC(=O)c3ccc(Cl)c([N+](=O)[O-])c3)cc12
CCOc1cccc(C(=O)Nc2ccc(-c3nc4ccccc4[nH]3)cc2)c1
O=C(NCCCCN1CCC(c2ccc([N+](=O)[O-])cc2)CC1)c1ccc(NC(=O)c2ccc(Cl)cc2)cc1
O=C(Nc1cccc(-c2ccc(CN3CCNCC3)cc2)c1)c1cccc(Cl)c1
Cc1cc(N(C)C)nc(Nc2ccc(NC(=O)C(C)Oc3ccccc3)cc2)n1 (stereo not drawn)
CCN(CC)CCN(Cc1ccc(-c2ccc(C(F)(F)F)cc2)cc1)C(=O)Cn1c(CCc2ccc(F)cc2)nc(=O)c2sccc21
Cc1ncc([N+](=O)[O-])n1CCOC(=O)NC(NCC1COc2ccccc2O1)C(Cl)(Cl)Cl (stereo not drawn)
COC(=O)c1ccc(CN2CCC(N(Cc3cccc(Oc4ccccc4)c3)S(=O)(=O)c3ccc(NC(C)=O)cc3)CC2)cc1
COc1ccc(CN2CCC(N3CC(c4ccccc4)(c4ccccc4)OCC3=O)C2)c(O)c1 (stereo not drawn)
CC(C)Oc1ccc(C=CC(=O)Nc2noc3ccccc23)cc1
N#Cc1ccc(Cn2ccc3c4c(N)nc(N)nc4ccc32)cc1
CC(=O)c1cccc(Nc2nc3c(C#N)c(OCc4cc(Cl)cc(Cl)c4)ccc3[nH]2)c1
CCN(CC)CCCN(Cc1ccc(-c2ccc(C(F)(F)F)cc2)cc1)C(=O)Cn1c(SCc2cccc(F)c2F)cc(=O)c2ccccc21
Cc1[nH]c(C)c(-c2ccc(OCCOc3ccc(C(F)(F)F)cn3)cc2)c(=O)c1Br
CC(C)CCOc1ccc(NC(=O)c2cccs2)cc1
CCN1CCN(c2ccc(Nc3ccnc4ccc(Br)cc34)cc2)CC1
CC1(C)N=C(NC(=O)Nc2ccc([N+](=O)[O-])cc2)N=C(N)N1OCc1cccc2ccccc12
CC(O)C1CCCCN1C(=O)c1cccc(-c2cccc(-c3nc4ccc(F)cc4[nH]3)c2)c1 (stereo not drawn)
COc1cccc(-c2cccc(-c3ccc(NC(=O)c4ccc([N+](=O)[O-])o4)cc3)n2)c1
N#Cc1ccc2c(c1)CN(C1CCC(NC(=O)c3cc(-c4ccc(Cl)cc4)cs3)CC1)CCC2 (stereo not drawn)
CCOc1ccc2nc3cc(NC(=O)c4ccco4)ccc3c(N)c2c1
COc1ccc2ncc(F)c([C@@H](O)CN3CCC(NCc4cc5c(cn4)OCS5)CC3)c2c1
FC(F)(F)c1ccc2nccc(NCc3ccccc3)c2c1
COc1ccc(CN2CCCN(Cc3cccc(C(=O)Nc4ccc(C(C)(C)C)cc4)c3)CC2)cc1
CCc1ccc(C(=O)NC(=O)c2ccccc2O)cc1
COc1ccc(N2CCN(CCCNC(=O)c3ccc(NC(=O)c4cc(Cl)cc(Cl)c4)cc3)CC2)c(OC)c1
CCCC(=O)Nc1ccc(OCCCN(Cc2ccccc2F)c2ccc(C#N)c(C(F)(F)F)c2)cc1
CN(C)c1ccc(C2c3nc[nH]c3CCN2C(=O)Nc2cccc([N+](=O)[O-])c2)cc1 (stereo not drawn)
COc1cccc(NC(=O)Nc2ccc(Nc3nc(C)cc(N(C)C)n3)cc2)c1
CCn1ncc2c(N3CCCC3=O)cc(C(=O)N[C@@H](Cc3ccccc3)[C@H](O)CNC(C)(C)c3cccc(C(F)(F)F)c3)cc21
Fc1cccc(COc2ccc(-n3ccc4c(NCCCn5ccnc5)ncnc43)cc2Cl)n1
N#Cc1cccc(C(=O)NC2CCN(CCCCCNC(=O)/C=C/c3ccc(Cl)c(Cl)c3)CC2)c1
Cc1[nH]c(C)c(-c2ccc(C(=O)c3ccc(Cl)cc3)cc2)c(=O)c1Cl
Fc1ccc(-c2nc(NCc3cccc(C(F)(F)F)c3)nn2-c2cccc(C(F)(F)F)c2)cc1C(F)(F)F

Reference: PubChem BioAssay
